Inconclusive results are not listed. Active and inactive are the calls of the source. Unless noted, calls follow the shape of the dose curve; as a rule, active = well fitted curve in the direction sought with a large enough effect; inconclusive = small, poorly fitted or top-dose-only effect, or another doubt; inactive = no such curve, though single readings can be large; an effect the other way counts as inactive or inconclusive.
Assays:
[1] = target: Lysosomal acid glucosylceramidase (Homo sapiens) (UniProt P04062); test: Glucocerebrosidase-p2 (AID 348; in the data active = potency below about 10 µM; also: potency is read from the fitted curve at half-maximal effect); conditions: purified GBA, blue fluorogenic substrate, 40 min
In short: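 Compounds titrated from 0.6 nM upwards against 0.2 nM enzyme in pH 5.9 citric acid/KH2PO4, taurocholate, tween-20; blue fluorogenic substrate 80 uM, 40 min room temperature, stopped and read Ex 365/Em 440 for AC50.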

[2] = AP1 Signaling Pathway (AID 357; active = well fitted curve in either direction with a large enough effect, not every such curve was filed as active;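 also: ME-180 reporter cells stimulated with EGF at its EC50 level; % is scaled to controls: 0 for no effect and ±100 for the full control effect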); conditions: ME-180 AP-1-bla reporter, EGF-induced, beta-lactamase ratio, 5 h; at 7.69 µM (top of the series) unless noted
In short: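 Cells are seeded overnight, exposed to compound titrations and an EC50 level of EGF for 5 hours at 37 °C, then loaded with CCF4 dye for 2.5 hours. Beta-lactamase activity under the AP-1 element is read as a blue/green ratio.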

[3] = target: Cytochrome P450 1A2 (Homo sapiens) (UniProt P05177); test: p450-cyp1a2 (AID 410; calls by dose curve; also: potency is read from the fitted curve at half-maximal effect); conditions: recombinant CYP1A2, luciferin-ME demethylation, luminescence; series mostly up to 57 µM
In short: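 Inhibition was calculated relative to 57 uM furafylline (full inhibition). The reaction used human CYP1A2 at 20nM with Luciferin-ME at its Km, 100uM, driven by an NADPH-regenerating system for 60 min at room temperature.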

[4] = NFAT Signaling Pathway (AID 444; active = well fitted curve in either direction with a large enough effect, not every such curve was filed as active;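 also: carbachol stimulus at about its EC50 of 1 µM final; % is scaled to controls: 0 for no effect and ±100 for the full control effect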); conditions: Jurkat NFAT-bla M1, carbachol, beta-lactamase ratio, 5 h; at 7.69 µM (top of the series) unless noted
In short: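 Read-out: CCF4 FRET ratio (460 nm/530 nm) after 1 h RT dye loading, used for %activity and AC50 from titration series. Cells: Jurkat NFAT-β-lactamase/M1 line, treated with compound plus 1 uM carbachol for 5 h, 37 °C.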

[5] = Stat Signaling Pathway (AID 446; active = well fitted curve in either direction with a large enough effect, not every such curve was filed as active;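 also: ME-180 cervical cancer cells given 40 pM IL-6 alongside compound; SIE-controlled beta-lactamase reporter measured as 460/530 nm FRET emission ratio; % is scaled to controls: 0 for no effect and ±100 for the full control effect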); conditions: ME-180 SIE beta-lactamase reporter, IL-6 stimulated, 5 h; at 7.69 µM (top of the series) unless noted
In short: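 Reporter line: ME-180 cervical carcinoma, SIE-beta-lactamase. Treatment: compound with 40 pM IL-6, 5 hrs, 37 C, in low-serum OPTI-MEM with 10 mM HEPES pH 7.3. Detection: 460/530 nm fluorescence.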

[6] = target: Glucocorticoid receptor (Homo sapiens) (UniProt P04150); test: GR-GFP Redistribution (AID 450;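 active = compounds whose dose series gives a full or clear partial fitted curve of increased nuclear translocation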; also: potency is read from the fitted curve at half-maximal effect); conditions: U2OS GR-GFP nuclear translocation, laser cytometry, 2 h
[7] = target: Glucocorticoid receptor (Homo sapiens) (UniProt P04150); test: GR-EFC Redistribution (AID 451; calls by dose curve; also: potency is read from the fitted curve at half-maximal effect); conditions: CHO-K1 GR-EFC translocation, beta-gal luminescence, 2 h
In short: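 Translocation of GR-ED fusion to nuclear EA restores b-gal, read by luminescence after 1 h room-temperature detection. Engineered CHO-K1 biosensor cells, 1,000/well, exposed 2 h at 37 C to titrations up to 46 uM final.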

[8] = target: Mitogen-activated protein kinase 10 (Mus musculus) (UniProt Q61831); test: JNK3 AlphaScreen Assay (AID 530; active = well fitted curve in either direction with a large enough effect, not every such curve was filed as active;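 also: kinase came from lysate of stimulated human HepG2 cells; signal reports phosphorylation of biotinylated GST-cJun 1-79 at Ser73 with 10 µM ATP; % is scaled to controls: 0 for no effect and ±100 for the full control effect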); conditions: JNK3 lysate, c-Jun phosphorylation; series mostly up to 57.1 µM
In short: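 Room-temperature AlphaScreen kinase assay; pre-activated HepG2 lysate as JNK3 source, biotin-GST-cJun(1-79) substrate, 10 uM ATP, compound 15 min preincubation.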

[9] = target: 3',5'-cyclic-AMP phosphodiesterase 4B (Homo sapiens) (UniProt Q07343); test: qHTS Assay for Inhibitors of PDE-IV (AID 607; active = well fitted activation curve with a large enough effect in the main read-out, with a control signal flat, not every such curve was filed as active; also: % of control where 0% means no effect); conditions: HEK293 ACTOne CNG channel cells, membrane potential fluorescence; series mostly up to 22.9 µM
In short: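 Cell-based read-out of cAMP via a modified cyclic nucleotide-gated channel and membrane potential dye (535/590 nm) in HEK293 cells expressing PDE4 endogenously. Compounds tested up to 22.9 uM final; 100 uM RO 20-1724 reference.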

[10] = target: Cytochrome P450 3A4 (Homo sapiens) (UniProt P08684); test: qHTS Assay for Activators of Cytochrome P450 3A4 (AID 885); conditions: recombinant CYP3A4, Luciferin-PPXE luminescence, 60 min; series mostly up to 57.1 µM; also: nearly all actives have a fitted effect of over 65% in size
In short: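 Signal was normalized against complete inhibition by 57 uM ketoconazole. The reaction used 20nM CYP3A4 with 25uM Luciferin-PPXE, 10-min compound preincubation and a 60-min NADPH-supported step at RT.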

[11] = Confirmation and Secondary Assay for Modulators of Hemoglobin Beta Chain Splicing at IVS2 654 locus (AID 910); conditions: HeLa EGFP-654 splicing reporter, GFP fluorescence, 48 h; series mostly up to 38.3 µM;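 also: HeLa cells stably carrying EGFP split by mutant beta-globin IVS2-654 intron; per-well total GFP intensity by laser scanning cytometry after 2-day treatment; % of control where 0% means no effect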
In short: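 Readout: per-well total peak green fluorescence (488 nm ex, 500–520 nm em) from objects 5–250 µm, reflecting correct splicing of an EGFP-654 reporter. Compounds were applied for 2 days at 37 °C to overnight-plated HeLa EGFP-654 cells; controls were DMSO and 500 nM IVS2-654 PNA.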

[12] = Confirmation and Secondary Assay for Modulators of Hemoglobin Beta Chain Splicing at IVS2 705 locus (AID 930); conditions: HeLa EGFP-705 splicing reporter, GFP fluorescence, 48 h; series mostly up to 38.3 µM;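 also: HeLa cells stably expressing the EGFP-705 splicing reporter; GFP fluorescence per well restored by corrected splicing of the IVS2-705 intron in EGFP; % of control where 0% means no effect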
In short: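 Assay measures total GFP intensity per well in HeLa EGFP-705 cells after 2 days with compound; mis-splicing normally truncates EGFP, so fluorescence indicates corrected splicing.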

[13] = qHTS Assay for Lipid Storage Modulators (AID 1519; calls by dose curve); conditions: Drosophila S3 cells, BODIPY lipid droplet/cell ratio, laser cytometry, cells loaded with oleic acid; for activity change, negative = inhibition: at 57.5 µM (top of the series)
In short: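 Cells seeded at 5,000 per well were treated with compounds over a concentration series and loaded with oleic acid (400 uM, as added). Lipid droplet fluorescence (488 nm excitation, 500-530 nm channel) was read by laser-scanning cytometry and normalized to 20 uM Triacsin C.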

[14] = target: Ubiquitin carboxyl-terminal hydrolase 1 (Homo sapiens) (UniProt O94782); test: Inhibitors of USP1/UAF1: Pilot qHTS (AID 504865); conditions: purified USP1/UAF1, Ub-rhodamine cleavage fluorescence; series mostly up to 54.9 µM; also: nearly all actives have a fitted effect of over 35% in size; also: potency is read from the fitted curve at half-maximal effect
In short: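 In 50mM HEPES pH 7.8 containing 0.5mM EDTA, 1mM TCEP, 0.1 mg/ml BSA and 0.01% Tween-20, 1nM USP1/UAF1 is exposed to compound for 15 min, then Ub-Rho (150nM final) is added and fluorescence is read over time.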

[15] = Primary qHTS for small molecule stabilizers of the endoplasmic reticulum resident proteome: Secreted ER Calcium Modulated Protein (SERCaMP) assay (AID 1508630); conditions: SH-SY5Y GLuc-SERCaMP (Gaussia luciferase released on ER calcium loss) secretion, thapsigargin, luminescence; series mostly up to 38.4 µM; also: % is scaled to controls: 0 for no effect and ±100 for the full control effect
In short: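 GLuc-SERCaMP-expressing SH-SY5Y cells, pretreated 16 h with compound, are challenged with thapsigargin to empty ER calcium stores; after 4 h, coelenterazine is added directly to the medium and luminescence is imaged.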

[16] = target: Dual specificity protein kinase CLK4 (Homo sapiens) (UniProt Q9HAZ1); test: qHTS Assay for Inhibitors of CDC-like Kinase 4 (ADP-FP Assay) (AID 1795); conditions: Transcreener ADP fluorescence polarization; series mostly up to 50 µM;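 also: recombinant human CLK4 phosphorylating RS repeat peptide at 1 µM ATP; % is scaled to controls: 0 for no effect and ±100 for the full control effect; nearly all actives have a fitted effect of over 60% in size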
In short: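 Clk4 6.25 nM; RS peptide 100 uM; ATP 1 uM; 25 mM Tris pH 7.5, 10 mM MgCl2; 1 h reaction. ADP detected via antibody/orange tracer FP displacement; TG003 positive control.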

[17] = target: Cytochrome P450 2C19 (Homo sapiens) (UniProt P33261); test: qHTS Assay for Inhibitors and Substrates of Cytochrome P450 2C19 (AID 899); conditions: recombinant CYP2C19, luciferin-H EGE luminescence; series mostly up to 57.1 µM; also: potency is read from the fitted curve at half-maximal effect; nearly all actives have a fitted effect of over 60% in size
In short: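 Reactions contain 5nM enzyme, 10uM Luciferin-H EGE (KM) and 50mM KPO4; compound preincubates 10 min at 37C, NADPH regeneration starts turnover for 60 min. Luminescence after detection reagent gives activity.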

[18] = target: Cytochrome P450 3A4 (Homo sapiens) (UniProt P08684); test: qHTS Assay for Inhibitors and Substrates of Cytochrome P450 3A4 (AID 884); conditions: recombinant CYP3A4, Luciferin-PPXE luminescence; series mostly up to 57.1 µM; also: potency is read from the fitted curve at half-maximal effect; nearly all actives have a fitted effect of over 50% in size
In short: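 20 nM human CYP3A4 with 25 uM Luciferin-PPXE (at KM) in 200 mM KPO4, preincubated 10 min with compound; NADPH regeneration started a 60 min RT reaction. Luciferin detected by luminescence, normalized to 57 uM ketoconazole as full inhibition.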

[19] = qHTS Assay for Identification of Small Molecule Agonists for Hypoxia Response Element Signaling Pathway (AID 914; active = well fitted activation curve with a large enough effect in the signal ratio, with a control signal flat, not every such curve was filed as active; the % refers to the signal ratio; also: potency is read from the fitted curve at half-maximal effect); conditions: ME-180 (cervical carcinoma) HRE-bla reporter, beta-lactamase ratio, CoCl2, 17 h; activation: stronger effect = higher value
In short: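 Compounds in a titration series were added to ME-180 reporter cells alongside an EC50 level of CoCl2. After 17 hours, beta-lactamase activity was read as the 460nm/530nm emission ratio of CCF4, giving AC50 values.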

[20] = measured here: cell count channel max response
[21] = measured here: lipid channel max response

Chain of Cytochrome P450 3A4 (Homo sapiens) (P08684 whole entry, looked up): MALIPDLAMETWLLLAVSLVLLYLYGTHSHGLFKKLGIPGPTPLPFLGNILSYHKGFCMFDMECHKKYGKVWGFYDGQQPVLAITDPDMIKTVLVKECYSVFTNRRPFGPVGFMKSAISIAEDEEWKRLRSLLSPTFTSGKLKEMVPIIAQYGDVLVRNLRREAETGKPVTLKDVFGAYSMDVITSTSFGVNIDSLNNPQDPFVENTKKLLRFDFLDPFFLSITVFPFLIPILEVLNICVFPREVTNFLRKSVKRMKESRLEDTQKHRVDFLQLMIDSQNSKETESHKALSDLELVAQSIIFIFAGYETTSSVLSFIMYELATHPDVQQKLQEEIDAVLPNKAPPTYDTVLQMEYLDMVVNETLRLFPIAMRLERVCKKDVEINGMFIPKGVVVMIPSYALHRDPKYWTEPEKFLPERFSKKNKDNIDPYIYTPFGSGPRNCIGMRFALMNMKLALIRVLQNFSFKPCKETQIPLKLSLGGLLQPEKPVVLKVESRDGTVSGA
Chain of Ubiquitin carboxyl-terminal hydrolase 1 (Homo sapiens) (O94782 whole entry, looked up): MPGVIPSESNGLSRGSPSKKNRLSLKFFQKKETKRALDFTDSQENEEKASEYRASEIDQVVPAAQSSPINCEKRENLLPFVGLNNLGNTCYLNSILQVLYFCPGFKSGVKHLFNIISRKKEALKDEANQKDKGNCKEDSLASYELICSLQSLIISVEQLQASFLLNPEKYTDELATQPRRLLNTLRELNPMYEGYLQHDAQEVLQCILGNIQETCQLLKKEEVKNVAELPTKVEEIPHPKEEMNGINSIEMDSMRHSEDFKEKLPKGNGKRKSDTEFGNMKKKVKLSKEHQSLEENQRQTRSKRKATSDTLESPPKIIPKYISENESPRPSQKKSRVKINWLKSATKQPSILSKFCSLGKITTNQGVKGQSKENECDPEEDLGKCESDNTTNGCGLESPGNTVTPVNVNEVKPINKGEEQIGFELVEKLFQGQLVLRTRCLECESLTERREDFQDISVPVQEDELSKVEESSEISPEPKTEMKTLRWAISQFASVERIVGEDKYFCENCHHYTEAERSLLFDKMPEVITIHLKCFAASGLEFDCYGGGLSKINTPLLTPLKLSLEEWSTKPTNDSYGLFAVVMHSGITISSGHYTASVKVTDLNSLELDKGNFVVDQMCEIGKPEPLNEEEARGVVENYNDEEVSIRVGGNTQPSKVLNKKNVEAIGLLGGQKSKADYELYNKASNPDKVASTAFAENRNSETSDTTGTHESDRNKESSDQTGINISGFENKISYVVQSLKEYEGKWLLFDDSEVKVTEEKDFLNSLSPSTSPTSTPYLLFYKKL
Chain of Dual specificity protein kinase CLK4 (Homo sapiens) (Q9HAZ1 whole entry, looked up): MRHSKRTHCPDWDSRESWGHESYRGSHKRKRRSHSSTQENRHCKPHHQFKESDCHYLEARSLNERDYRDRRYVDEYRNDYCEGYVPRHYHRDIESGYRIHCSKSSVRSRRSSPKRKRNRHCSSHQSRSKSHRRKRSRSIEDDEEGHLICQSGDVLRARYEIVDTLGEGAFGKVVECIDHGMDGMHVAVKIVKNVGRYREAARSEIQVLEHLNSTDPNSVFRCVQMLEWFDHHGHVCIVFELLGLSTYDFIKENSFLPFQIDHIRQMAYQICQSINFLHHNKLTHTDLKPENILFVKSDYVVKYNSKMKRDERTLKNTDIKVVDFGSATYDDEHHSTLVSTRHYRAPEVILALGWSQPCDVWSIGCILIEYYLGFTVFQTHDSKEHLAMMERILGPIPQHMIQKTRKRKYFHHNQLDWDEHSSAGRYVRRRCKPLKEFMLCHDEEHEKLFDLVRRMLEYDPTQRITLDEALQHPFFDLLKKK
Chain of Lysosomal acid glucosylceramidase (Homo sapiens) (P04062 whole entry, looked up): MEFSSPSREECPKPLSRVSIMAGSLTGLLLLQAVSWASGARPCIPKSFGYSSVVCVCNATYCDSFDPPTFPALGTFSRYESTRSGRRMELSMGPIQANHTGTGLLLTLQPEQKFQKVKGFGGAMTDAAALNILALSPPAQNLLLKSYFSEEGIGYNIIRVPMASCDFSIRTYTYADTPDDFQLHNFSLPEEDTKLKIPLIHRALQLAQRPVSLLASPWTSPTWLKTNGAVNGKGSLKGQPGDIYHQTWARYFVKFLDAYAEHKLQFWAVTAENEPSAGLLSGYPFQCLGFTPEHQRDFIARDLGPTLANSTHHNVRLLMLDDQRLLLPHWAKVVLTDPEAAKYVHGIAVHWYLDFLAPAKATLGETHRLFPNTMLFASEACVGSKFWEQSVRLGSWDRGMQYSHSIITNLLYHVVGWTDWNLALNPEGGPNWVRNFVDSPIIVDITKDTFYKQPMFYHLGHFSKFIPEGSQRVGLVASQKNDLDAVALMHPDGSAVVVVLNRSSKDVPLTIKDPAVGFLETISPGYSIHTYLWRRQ
Chain of Glucocorticoid receptor (Homo sapiens) (P04150 whole entry, looked up, the tested form may be a part): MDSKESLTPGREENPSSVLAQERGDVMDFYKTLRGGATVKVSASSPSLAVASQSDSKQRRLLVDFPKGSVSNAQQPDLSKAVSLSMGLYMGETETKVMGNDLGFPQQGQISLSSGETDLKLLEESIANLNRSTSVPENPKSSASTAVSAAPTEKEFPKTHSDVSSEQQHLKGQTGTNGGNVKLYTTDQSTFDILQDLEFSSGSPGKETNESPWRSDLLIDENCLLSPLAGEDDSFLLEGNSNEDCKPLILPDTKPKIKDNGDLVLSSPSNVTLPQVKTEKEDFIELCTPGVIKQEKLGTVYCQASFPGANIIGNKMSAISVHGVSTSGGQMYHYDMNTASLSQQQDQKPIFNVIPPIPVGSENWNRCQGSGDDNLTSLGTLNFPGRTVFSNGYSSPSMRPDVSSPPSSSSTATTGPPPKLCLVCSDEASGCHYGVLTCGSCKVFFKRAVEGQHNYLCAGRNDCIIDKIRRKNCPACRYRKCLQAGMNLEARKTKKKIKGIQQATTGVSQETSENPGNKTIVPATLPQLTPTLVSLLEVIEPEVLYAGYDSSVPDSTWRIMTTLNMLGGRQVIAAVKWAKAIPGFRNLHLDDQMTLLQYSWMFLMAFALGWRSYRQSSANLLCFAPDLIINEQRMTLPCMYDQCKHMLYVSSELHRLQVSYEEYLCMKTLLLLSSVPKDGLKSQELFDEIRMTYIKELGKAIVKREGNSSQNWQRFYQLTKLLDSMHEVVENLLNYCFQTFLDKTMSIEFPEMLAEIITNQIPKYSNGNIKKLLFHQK
Chain of Cytochrome P450 1A2 (Homo sapiens) (P05177 whole entry, looked up): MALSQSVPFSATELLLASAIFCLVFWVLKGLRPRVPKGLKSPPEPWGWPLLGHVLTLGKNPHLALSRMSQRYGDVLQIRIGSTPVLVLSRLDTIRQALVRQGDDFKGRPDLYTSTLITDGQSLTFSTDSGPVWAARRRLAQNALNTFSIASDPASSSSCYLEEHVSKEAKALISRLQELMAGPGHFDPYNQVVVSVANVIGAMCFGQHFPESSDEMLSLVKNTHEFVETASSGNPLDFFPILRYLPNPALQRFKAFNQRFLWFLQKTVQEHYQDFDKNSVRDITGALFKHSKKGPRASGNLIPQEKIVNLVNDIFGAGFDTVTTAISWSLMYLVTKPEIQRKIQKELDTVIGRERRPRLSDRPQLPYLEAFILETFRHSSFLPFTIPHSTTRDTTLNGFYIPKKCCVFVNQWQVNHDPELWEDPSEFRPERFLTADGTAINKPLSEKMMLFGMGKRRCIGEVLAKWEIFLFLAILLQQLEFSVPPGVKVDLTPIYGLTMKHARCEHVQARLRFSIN
Chain of 3',5'-cyclic-AMP phosphodiesterase 4B (Homo sapiens) (Q07343 whole entry, looked up): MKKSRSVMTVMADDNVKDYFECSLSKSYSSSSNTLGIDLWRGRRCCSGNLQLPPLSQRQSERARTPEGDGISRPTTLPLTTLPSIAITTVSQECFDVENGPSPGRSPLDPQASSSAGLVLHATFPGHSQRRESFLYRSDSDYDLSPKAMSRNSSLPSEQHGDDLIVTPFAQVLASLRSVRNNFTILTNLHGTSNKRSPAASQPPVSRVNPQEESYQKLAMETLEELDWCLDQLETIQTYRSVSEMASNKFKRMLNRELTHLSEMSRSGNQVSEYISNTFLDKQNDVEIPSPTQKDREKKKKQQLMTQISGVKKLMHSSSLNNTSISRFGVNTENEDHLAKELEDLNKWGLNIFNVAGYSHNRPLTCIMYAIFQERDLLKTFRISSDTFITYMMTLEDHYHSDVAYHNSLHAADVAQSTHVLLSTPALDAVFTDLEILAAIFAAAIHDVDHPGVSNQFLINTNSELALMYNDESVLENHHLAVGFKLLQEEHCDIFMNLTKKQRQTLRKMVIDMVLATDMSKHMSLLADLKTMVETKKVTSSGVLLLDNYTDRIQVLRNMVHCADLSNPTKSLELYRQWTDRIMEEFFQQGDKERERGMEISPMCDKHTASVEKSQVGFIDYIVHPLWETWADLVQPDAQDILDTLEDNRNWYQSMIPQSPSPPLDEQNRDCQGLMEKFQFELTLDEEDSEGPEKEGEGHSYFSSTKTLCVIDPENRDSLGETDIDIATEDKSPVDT
Chain of Cytochrome P450 2C19 (Homo sapiens) (P33261 whole entry, looked up): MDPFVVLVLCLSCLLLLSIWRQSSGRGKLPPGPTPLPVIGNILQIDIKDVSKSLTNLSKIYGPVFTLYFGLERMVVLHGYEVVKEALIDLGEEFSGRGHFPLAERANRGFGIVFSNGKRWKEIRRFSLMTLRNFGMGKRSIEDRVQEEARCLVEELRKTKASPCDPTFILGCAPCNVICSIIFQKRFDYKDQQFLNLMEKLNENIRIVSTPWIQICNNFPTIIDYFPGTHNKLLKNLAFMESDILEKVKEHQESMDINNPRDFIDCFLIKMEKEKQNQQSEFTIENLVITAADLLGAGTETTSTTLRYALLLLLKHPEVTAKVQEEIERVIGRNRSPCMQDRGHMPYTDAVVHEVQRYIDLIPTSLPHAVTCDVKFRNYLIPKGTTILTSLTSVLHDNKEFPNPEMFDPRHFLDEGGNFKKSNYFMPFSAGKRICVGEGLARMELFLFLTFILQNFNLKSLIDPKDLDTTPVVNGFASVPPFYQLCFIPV

CN(C)Cc1ccccc1-c1cc(NC2CC2)ncn1
inactive: Potency [1] > 11.4 µM | activity change, negative = inhibition [2] -5.78% | activity change, negative = inhibition [4] -10% | activity, negative = inhibition [5] 12.3% | Potency [6] > 46 µM | Potency [7] > 46 µM | outcome [8] | Potency [9] | Potency [10] | outcome [11] | outcome [12] | activity change, negative = inhibition [13] 8.29% | Potency [14] | Potency [15]
13%: max response [13, 20]
active: Potency [3] 12.6 µM
22.4%: max response [13, 21]

COc1cccc(Nc2ncc3nc(C)c(=O)n(C)c3n2)c1
5.56%: max response [13, 20]
inactive: Potency [1] > 11.4 µM | activity change, negative = inhibition [2] -0.695% | activity change, negative = inhibition [4] -5.64% | activity, negative = inhibition [5] -12.2% | Potency [6] > 9.22 µM | Potency [7] > 46 µM | outcome [8] | Potency [9] | activity change, negative = inhibition [13] -0.403% | Potency [16] | Potency [14] | Potency [15]
2.52%: max response [13, 21]
active: Potency [3] 1 µM

COc1ccccc1-c1cc(NCc2ccccc2)ncn1
inactive: Potency [1] > 11.4 µM | activity change, negative = inhibition [2] 3.71% | activity change, negative = inhibition [4] -5.25% | activity, negative = inhibition [5] 2.32% | Potency [6] > 46 µM | Potency [7] > 46 µM | outcome [8] | activity change, negative = inhibition [13] 2.28% | Potency [16] | Potency [15]
10.5%: max response [13, 21]
10.9%: max response [13, 20]
active: Potency [3] 2.51 µM | Potency [17] 7.94 µM | Potency [14] 22.4 µM

COc1ccc2[nH]cc(CCNc3ncncc3-c3c(C)noc3C)c2c1
active: Potency [3] 12.6 µM | Potency [18] 0.794 µM | Potency [17] 3.16 µM
11.1%: max response [13, 20]
inactive: Potency [1] > 11.4 µM | activity change, negative = inhibition [2] -11.4% | activity change, negative = inhibition [4] -0.0502% | activity, negative = inhibition [5] -10.2% | Potency [6] > 46 µM | Potency [7] > 46 µM | outcome [8] | Potency [9] | Potency [10] | activity change, negative = inhibition [13] 7.61% | Potency [16] | Potency [14] | Potency [15]
18.3%: max response [13, 21]

CCNc1ncc2nc(-c3cc(F)cc(F)c3)c(=O)n(C)c2n1
-4.13%: max response [13, 20]
-3.55%: max response [13, 21]
active: Potency [3] 2 µM | Potency [19] 3.16 µM
inactive: Potency [1] > 11.4 µM | Potency [6] > 9.22 µM | Potency [7] > 46 µM | outcome [8] | activity change, negative = inhibition [13] -1.81% | Potency [16] | Potency [14] | Potency [15]

CCNc1ncc2nc(C)c(=O)n(C)c2n1
active: Potency [3] 5.01 µM
26.7%: max response [13, 21]
inactive: Potency [1] > 11.4 µM | activity change, negative = inhibition [2] -6.84% | activity change, negative = inhibition [4] 2.38% | activity, negative = inhibition [5] -8.23% | Potency [6] > 9.22 µM | Potency [7] > 46 µM | outcome [8] | activity change, negative = inhibition [13] 2.6% | Potency [16] | Potency [15]
22.7%: max response [13, 20]

Reference: PubChem BioAssay (NCATS)
